Some test systems named below: ERBB2; ERBB3; ERBB4; ERN1.
What all share (conditions): n = 1
For another assay, the system named is T1, ERK1.
T1 construct: gene MAPK3

For another assay, the system named is T2, ERK2.
T2 construct: gene MAPK1

In a further assay the test system is T3, ERK3.
T3 construct: gene MAPK6

Another assay has as its system T4, ERK4.
T4 construct: gene MAPK4

For another assay, the system named is T5, ERK5.
T5 construct: gene MAPK7

The next assay relates to T6, ERK8.
T6 construct: gene MAPK15

Setting [1] is: concentration: 1 μM, replicates: in singlicate.
Setting [2] is: concentration: 1 μM,replicates: in singlicate, 1 µM.

“And” between values parts separate entries of the source, which are not always exact repeats. Equal entries are not always repeated. Where two headings read alike, the source gives them in different places.
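Also: KINOMEscan kinase panel screen.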

Consider `Cc1cccc(-c2cc(Nc3ccncc3)c3ccccc3n2)n1` [GSK223675], for which the “%Inh” value was found to be 0% in the assay with ERBB2 (setting [1]); 0% in the assay on ERBB3 (setting [1]); 26% in the assay with ERBB4 (setting [1]); 0% in the assay with ERK1 (setting [1]); 0% with ERK2 (setting [1]); 0% in the assay with ERK3 (setting [1]). For the same molecule, the “%Inh” value is on record as 25% in the assay on ERK4 (setting [1]), 0% in the assay on ERK5 (setting [1]), 0% with ERK8 (setting [1]) and 13% with ERN1 (setting [1]).

For `COc1cc2nccc(Nc3ccc(NC(=O)c4ccc(C)cc4)c(O)c3)c2cc1OC.Cl` [GW440132], the “%Inh” value is given as 14% in the assay with ERBB2 (setting [1]); 0% in the assay on ERBB3 (setting [1]); 9% in the assay on ERBB4 (setting [1]); 0% in the assay on ERK1 (setting [1]); 2% in the assay with ERK2 (setting [1]); 13% in the assay with ERK3 (setting [1]). Also, the “%Inh” value with ERK4 (setting [1]) came out at 3%; with ERK5 (setting [1]), 0%; in the assay with ERK8 (setting [1]) it was 1%; with ERN1 (setting [1]) it was 29%.

`Cl.Oc1ccc(-c2nc(-c3ccccc3)[nH]c2-c2ccncc2)cc1` [SB-428218]: the “%Inh” value in the assay with ERBB2 (setting [1]) turned out to be 57%; with ERBB3 (setting [1]) it was 31%; with ERBB4 (setting [1]), 27%; in the assay with ERK1 (setting [1]), 0%; in the assay on ERK2 (setting [1]) it was 0%; in the assay on ERK3 (setting [1]), 0%. In addition, the “%Inh” value with ERK4 (setting [1]) is reported as 16%; in the assay with ERK5 (setting [1]) it was 38%; with ERK8 (setting [1]) it was 0%; with ERN1 (setting [1]), 0%.

Take `Cc1ccc(NC(=O)Nc2cccc(C(F)(F)F)c2)cc1` [GSK955403]: the “%Inh” value in the assay with ERBB2 (1 µM) came out at 0%; with ERBB3 (1 µM), 17%; in the assay with ERBB4 (1 µM), 0%; in the assay with ERK1 (1 µM), 0%; in the assay on ERK2 (1 µM) it was 0%; in the assay with ERK3 (1 µM) it was 0%. Besides, the “%Inh” value was found to be 0% in the assay with ERK4 (1 µM), 5% in the assay on ERK5 (1 µM), 0% in the assay with ERK8 (1 µM) and 0% in the assay on ERN1 (1 µM).

As for `COc1cc2ncn(-c3cc(OCC4CCCO4)c(C(N)=O)s3)c2cc1OC` (stereo not drawn) [GSK204607], the “%Inh” value is on record as 0% in the assay on ERBB2 (setting [1]); 20% with ERBB3 (setting [1]); 0% in the assay on ERBB4 (setting [1]); 2% in the assay with ERK1 (setting [1]); 0% in the assay on ERK2 (setting [1]); 20% with ERK3 (setting [1]). The “%Inh” value in the assay with ERK4 (setting [1]), with ERK5 (setting [1]), in the assay on ERK8 (setting [1]) and in the assay on ERN1 (setting [1]) was 0% throughout.

`Cc1cc(NCC(c2ccccc2)c2ccccc2)nc(NCc2ccc(C(F)(F)F)cc2)n1` [GW497681]: the “%Inh” value in the assay with ERBB2 (setting [1]) stood at 21%; in the assay with ERBB3 (setting [1]), 1%; with ERBB4 (setting [1]), 27%; with ERK1 (setting [1]), 0%; in the assay with ERK2 (setting [1]), 0%; with ERK3 (setting [1]), 0%. The “%Inh” value in the assay on ERK4 (setting [1]) amounted to 5%; in the assay with ERK5 (setting [1]) it was 0%; in the assay with ERK8 (setting [1]) it was 0%; in the assay with ERN1 (setting [1]), 0%.

With `NC(=O)c1nnc2ccccc2c1N`, the “%Inh” value is 22% in the assay on ERBB2 (setting [1]); 45% with ERBB3 (setting [1]); 4% with ERBB4 (setting [1]); 0% in the assay on ERK1 (setting [1]); 18% in the assay with ERK2 (setting [1]); 0% with ERK3 (setting [1]). For the same molecule, the “%Inh” value with ERK4 (setting [1]) is on record as 2%; in the assay on ERK5 (setting [1]) it was 5%; in the assay with ERK8 (setting [1]), 0%; with ERN1 (setting [1]), 22%.

Turning to `CCn1c(-c2cccnc2O)nc2cnccc21` [SB-736715], the “%Inh” value in the assay on ERBB2 (setting [1]) turned out to be 9%; with ERBB3 (setting [1]), 0%; in the assay with ERBB4 (setting [1]), 25%; in the assay on ERK1 (setting [1]), 0%; in the assay on ERK2 (setting [1]), 0%; in the assay with ERK3 (setting [1]), 0%. Also, the “%Inh” value with ERK4 (setting [1]), with ERK5 (setting [1]), in the assay with ERK8 (setting [1]) and with ERN1 (setting [1]) was 0% throughout.

Regarding `COc1ccc(CNC(=O)NC2CCN(c3ccnc(Nc4cc(OC)c(OC)c(OC)c4)n3)C2)cc1` (stereo not drawn) [GSK1379748], the “%Inh” value in the assay with ERBB2 (setting [1]) is listed as 0%; with ERBB3 (setting [1]) it was 27%; with ERBB4 (setting [1]), 9%; in the assay on ERK1 (setting [1]) it was 0%; with ERK2 (setting [1]), 0%; in the assay with ERK3 (setting [1]) it was 0%. Moreover, the “%Inh” value in the assay with ERK4 (setting [1]), in the assay on ERK5 (setting [1]), with ERK8 (setting [1]) and with ERN1 (setting [1]) was 0% throughout.

For `CSc1nn2c(=O)cc(N3CCOCC3)nc2n1Cc1cccc(C(F)(F)F)c1C` [GSK2363608], the “%Inh” value with ERBB2 (setting [2]) was 0% and 10%; in the assay with ERBB3 (setting [1]), 0%; in the assay on ERBB4 (setting [2]), 28% and 37%; with ERK1 (setting [1]), 0%; with ERK2 (setting [1]), 0%; in the assay with ERK3 (setting [2]), 7% and 0%. Moreover, the “%Inh” value in the assay with ERK4 (setting [2]) is 54% and 22%; with ERK5 (setting [1]), 0%; in the assay on ERK8 (setting [1]) it was 0%; in the assay on ERN1 (setting [2]), 3% and 1%.

For the molecule `O=C(Nc1ccc2c(c1)OCO2)NC1CCN(c2ccnc(Nc3ccc(F)cc3)n2)C1` (stereo not drawn) [GSK1379724], the “%Inh” value in the assay with ERBB2 (setting [1]) is 45%; with ERBB3 (setting [1]) it was 0%; in the assay with ERBB4 (setting [1]), 44%; in the assay with ERK1 (setting [1]), 0%; in the assay with ERK2 (setting [1]), 0%; with ERK3 (setting [1]) it was 17%. Moreover, the “%Inh” value with ERK4 (setting [1]) came to 0%; in the assay with ERK5 (setting [1]) it was 0%; in the assay on ERK8 (setting [1]), 7%; in the assay on ERN1 (setting [1]) it was 0%.

Regarding `Cc1c(O)cccc1Nc1ccnc2ccc(C(F)(F)F)cc12.Cl` [GW466413], the “%Inh” value is 35% in the assay with ERBB2 (setting [1]); 17% with ERBB3 (setting [1]); 0% in the assay on ERBB4 (setting [1]); 0% with ERK1 (setting [1]); 0% in the assay on ERK2 (setting [1]); 0% in the assay on ERK3 (setting [1]). In addition, the “%Inh” value was 0% in the assay on ERK4 (setting [1]), 0% in the assay with ERK5 (setting [1]), 8% in the assay with ERK8 (setting [1]) and 0% in the assay with ERN1 (setting [1]).

With `Cc1c(Cn2ccn3c(=O)cc(N4CCOCC4)nc23)cccc1C(F)(F)F` [GSK2289044], the “%Inh” value in the assay on ERBB2 (setting [1]), with ERBB3 (setting [1]), with ERBB4 (setting [1]), with ERK1 (setting [1]), with ERK2 (setting [1]) and in the assay on ERK3 (setting [1]) was 0% throughout. Also, the “%Inh” value in the assay with ERK4 (setting [1]) amounted to 0%; in the assay on ERK5 (setting [1]), 0%; in the assay with ERK8 (setting [1]), 0%; in the assay on ERN1 (setting [1]), 3%.

Regarding `Cc1ccc(-c2cc(-c3c[nH]nc3-c3ccccn3)ccn2)cc1` [GW684088], the “%Inh” value was 43% in the assay on ERBB2 (setting [1]); 36% in the assay on ERBB3 (setting [1]); 0% in the assay on ERBB4 (setting [1]); 37% in the assay with ERK1 (setting [1]); 0% in the assay with ERK2 (setting [1]); 3% with ERK3 (setting [1]). Besides, the “%Inh” value in the assay with ERK4 (setting [1]) was 18%; in the assay with ERK5 (setting [1]), 0%; in the assay on ERK8 (setting [1]), 0%; in the assay on ERN1 (setting [1]), 0%.

For `Cn1ccc2ncnc(Oc3ccc(Nc4nc5ccccc5[nH]4)cc3)c21`, the “%Inh” value with ERBB2 (setting [1]) was found to be 3%; in the assay with ERBB3 (setting [1]) it was 0%; in the assay on ERBB4 (setting [1]) it was 0%; in the assay on ERK1 (setting [1]), 0%; in the assay on ERK2 (setting [1]), 2%; in the assay on ERK3 (setting [1]) it was 0%. Also, the “%Inh” value with ERK4 (setting [1]), with ERK5 (setting [1]), in the assay on ERK8 (setting [1]) and with ERN1 (setting [1]) was 0% in each case.

With `Cn1cncc1-c1ccc2ncnc(Nc3ccc(OCc4ccccc4)cc3)c2c1` [GW320571], the “%Inh” value is 99.4% with ERBB2 (setting [1]); 43% in the assay on ERBB3 (setting [1]); 61% in the assay with ERBB4 (setting [1]); 13% in the assay on ERK1 (setting [1]); 10% with ERK2 (setting [1]); 0% in the assay on ERK3 (setting [1]). Besides, the “%Inh” value in the assay on ERK4 (setting [1]) was 0%; with ERK5 (setting [1]), 0%; with ERK8 (setting [1]) it was 25%; in the assay with ERN1 (setting [1]), 0%.

Consider `CCCc1ccc(S(=O)(=O)NC2CCN(c3ccnc(Nc4ccc(F)cc4)n3)C2)cc1` (stereo not drawn) [GSK1379715], for which the “%Inh” value in the assay with ERBB2 (setting [1]) was 7%; with ERBB3 (setting [1]) it was 1%; in the assay on ERBB4 (setting [1]), 25%; in the assay with ERK1 (setting [1]) it was 0%; with ERK2 (setting [1]), 18%; in the assay on ERK3 (setting [1]), 0%. Also, the “%Inh” value with ERK4 (setting [1]) is listed as 13%; in the assay on ERK5 (setting [1]) it was 0%; in the assay on ERK8 (setting [1]), 15%; in the assay with ERN1 (setting [1]), 0%.

On to `Cl.O=C(Nc1cccc(-c2nn3ncccc3c2-c2ccnc(Nc3cccnc3)n2)c1)c1c(F)cccc1F` [GSK312879], for which the “%Inh” value in the assay on ERBB2 (setting [1]) was found to be 95.9%; in the assay with ERBB3 (setting [1]), 0%; in the assay on ERBB4 (setting [1]), 93.2%; in the assay with ERK1 (setting [1]), 8%; with ERK2 (setting [1]) it was 0%; in the assay on ERK3 (setting [1]), 0%. Further, the “%Inh” value with ERK4 (setting [1]) turned out to be 16%; in the assay with ERK5 (setting [1]), 0%; in the assay with ERK8 (setting [1]), 28%; in the assay on ERN1 (setting [1]), 4%.

For the origin of these results see publication PMC5540273 (PLoS ONE, 2017).
